Results filed as inconclusive are left out. Values without a mark were called inactive. The source made the active and inactive calls. Calls come from the whole dose curve; as a rule, active = well fitted cell-killing curve with a large enough effect; inconclusive = small, poorly fitted or top-dose-only effect, or effect the other way; inactive = flat fitted curve, though single readings scatter. Where a SMILES comes first, the peptide text is derived from it. [ ]: non-standard residue; d: D form. ξ: configuration not given here. ξPhe(βξ-Me) = CC(c1ccccc1)C(N)C(=O)O; GABA = NCCCC(=O)O
% is set by controls: 0 for no effect and ±100 for the full control effect; potency is the fitted concentration of half-maximal effect.

For the first assay, the system named is PA-1. The assay can be described thus: Primary qHTS to identify gynecologic anti-cancer compounds using libraries of approved drugs and bioactive compounds (AID 1345084). Note: nearly all actives have a fitted effect of over 55% in size. Conditions: Gynecologic cancer cell panel viability, ATPlite luminescence, 48 h; series mostly up to 57.5 µM; activity change, negative = cytotoxicity: at the top concentration. Put shortly: (§1)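 Cells, 1,000 per well, were allowed to settle for 16 h at 37 C before compound addition. Five concentrations were tested for 48 h, and viability was read by ATPlite luminescence after 15 min at room temperature.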
In general terms: In qHTS, concentration-response curves come from the screen itself.
Turning to `CCOC(=O)[C@H]1O[C@@H]1C(=O)N[C@@H](CC(C)C)C(=O)NCCC(C)C`, the “activity change, negative = cytotoxicity” value is -0.154%. Still for that read-out and setting: to `CC(=O)N1c2ccccc2C2(O)CC3C(=O)NC(CC(C)C)C(=O)N3C12` (stereo unspecified) belongs -3.59% [at 38.5 µM]. Consider `CC(C)=CCC/C(C)=C/CC/C(C)=C/CC[C@]1(C)CCc2cc(O)cc(C)c2O1`, for which the “activity change, negative = cytotoxicity” value is -9.01% [at 25.3 µM]. On to `O=C(c1ccc(NS(=O)(=O)c2cccc3cccnc23)cc1)N1CCN(CC2CC2)CC1`, for which the “activity change, negative = cytotoxicity” value was -4.57%.

Regarding `C[C@@H]1O[C@@H](O[C@H]2[C@H](OC(=O)[C@]34CCC(C)(C)C[C@H]3C3=CCC5[C@@]6(C)C[C@H](O)[C@H](O[C@@H]7O[C@H](CO)[C@@H](O[C@@H]8O[C@H](CO)[C@@H](O)[C@H](O)[C@H]8O)[C@H](O)[C@H]7O)[C@@](C)(CO)C6[C@H](O)C[C@@]5(C)[C@]3(C)C[C@H]4O)OC[C@H](O)[C@@H]2O)[C@H](O)[C@H](O)[C@H]1O[C@@H]1OC[C@@H](O)[C@H](O[C@@H]2OC[C@](O)(CO)[C@H]2O)[C@H]1O` (stereo partly specified), the activity change, negative = cytotoxicity is -7.05% [at 6.55 µM].

For a further assay, the system named is SKOV3. Described as above. The conditions noted are these: Gynecologic cancer cell panel viability, ATPlite luminescence, 48 h; series mostly up to 57.5 µM; activity change, negative = cytotoxicity: at the top concentration. In outline:
as §1
Background: Cellular ATP, detected with luciferase, serves as a proxy for viable cell number.
As for `CC(CO[C@@H]1O[C@H](COC(=O)/C=C/c2ccc(O)c(O)c2)[C@@H](O)[C@H](O)[C@H]1O)C1(O)COC(=O)C1` (stereo partly specified), the “activity change, negative = cytotoxicity” value is -1.08% [at 25.3 µM]. The same measure, in the same setting: the same measure for `CC1(C)CC[C@]2(C(=O)O)CC[C@]3(C)C(=CCC4[C@@]5(C)CCC(O[C@@H]6OC[C@H](O)[C@H](O)[C@H]6O[C@@H]6O[C@H](CO)[C@@H](O)[C@H](O)[C@H]6O)[C@@](C)(CO)C5CC[C@]43C)[C@@H]2C1` (stereo partly specified): 0% [at 25.3 µM]. Consider `COc1ccc(C[C@H](N)C(=O)N[C@H]2[C@@H](O)[C@H](n3cnc4c(N(C)C)ncnc43)O[C@@H]2CO)cc1`, for which the Potency is 3.55 µM (active). As for `CC1(C)C[C@H]2C3=CCC4[C@@]5(C)CC[C@H](O[C@H]6O[C@H](C(=O)O)[C@@H](O)[C@H](O)[C@H]6O[C@H]6O[C@H](CO)[C@@H](O)[C@H](O)[C@H]6O[C@@H]6O[C@H](CO)[C@@H](O)[C@H](O)[C@H]6O)[C@](C)(CO)C5CC[C@@]4(C)[C@]3(C)CC[C@@]2(C)[C@H](O[C@@H]2OC[C@H](O)[C@H](OC3O[C@H](CO)[C@@H](O)[C@H](O)[C@H]3O)[C@H]2O)[C@@H]1O` (stereo partly specified), the activity change, negative = cytotoxicity was -2.8% [at 6.55 µM]. Same read-out and setting: to `CNc1nc(Nc2cnn([C@H]3CCN(C4COC4)C[C@@H]3F)c2Cl)ncc1C(F)(F)F` belongs 11.9%; to `C[C@@H]1O[C@@H](OC[C@H]2O[C@@H](OCCc3ccccc3)[C@H](O)[C@@H](O)[C@@H]2O)[C@H](O)[C@H](O)[C@H]1O`, -29.3% [at 25.3 µM]. The same measure, in the same setting: to `C=C[C@](C)(CC/C=C(\C)C(=O)O)O[C@@H]1OC[C@H](O)[C@H](O)[C@H]1O` belongs 21.4% [at 38.5 µM]; to `CC(=O)N1c2ccccc2C2(O)CC3C(=O)NC(CC(C)C)C(=O)N3C12` (stereo unspecified), -5.67% [at 38.5 µM]; to `COc1cc(N2CCC(O)CC2)ccc1Nc1cc(Nc2ccccc2S(=O)(=O)C(C)C)c2cc[nH]c2n1`, -5.63% [at 38.5 µM].

The next assay has as its system Tov-21-G. Described as above. The conditions noted are these: Gynecologic cancer cell panel viability, ATPlite luminescence, 48 h; series mostly up to 57.5 µM; activity change, negative = cytotoxicity: at the top concentration. In outline: as §1
For `COC(=O)C1C(CC(C)=O)C=CC(O)C12Oc1cc(C)cc(O)c1C2=O` (stereo unspecified), the “activity change, negative = cytotoxicity” value is -3.46% [at 38.5 µM]. On the same count and under the same terms, to `CC1(C)CCC[C@@]2(C)[C@H]1[C@H](O)C=C1COC(=O)[C@@]12O` belongs 0.318%. Consider `O=C(O)Cc1nn(Cc2nc3cc(C(F)(F)F)ccc3s2)c(=O)c2nccnc12`, for which the “activity change, negative = cytotoxicity” value was -1.07%. Consider `CC1CCC2(C(=O)OC3OC(CO)C(O)C(O)C3O)CCC3(C(=O)O)C(=CCC4C5(C)CCC(OC6OC(C)C(O)C(O)C6O)C(C)(C)C5CCC43C)C2C1C` (stereo unspecified), for which the “activity change, negative = cytotoxicity” value was 1.74% [at 25.3 µM]. Same read-out and setting: to `CC(CO[C@@H]1O[C@H](COC(=O)/C=C/c2ccc(O)c(O)c2)[C@@H](O)[C@H](O)[C@H]1O)C1(O)COC(=O)C1` (stereo partly specified) belongs 0.926% [at 25.3 µM]; to `CCCCN(CCCC)C(=O)CN1C[C@H](c2ccc3c(c2)OCO3)[C@@H](C(=O)O)[C@@H]1c1ccc(OC)cc1`, 10.7%. Still for that read-out and setting: to `CC(C)C(=O)O[C@@H]1[C@@H](O)[C@@H](O[C@H]2O[C@H](CO)[C@@H](O)[C@H](O)[C@H]2O)O[C@H](CO)[C@H]1O` belongs 9.4% [at 25.3 µM]; to `CC1(C)CC[C@]2(C(=O)O)CC[C@]3(C)C(=CCC4[C@@]5(C)CCC(O[C@@H]6OC[C@H](O)[C@H](O)[C@H]6O[C@@H]6O[C@H](CO)[C@@H](O)[C@H](O)[C@H]6O)[C@@](C)(CO)C5CC[C@]43C)[C@@H]2C1` (stereo partly specified), -1.21% [at 25.3 µM]. Still for that read-out and setting: to `CCc1c(CC(N)=O)c2cc(OCCCP(=O)(O)O)ccc2n1Cc1ccccc1` belongs 9.1%. In the case of `COc1ccc(C[C@H](N)C(=O)N[C@H]2[C@@H](O)[C@H](n3cnc4c(N(C)C)ncnc43)O[C@@H]2CO)cc1`, the Potency was 3.98 µM (active). As for `COC(=O)C1=CO[C@@H](O[C@@H]2O[C@H](CO)[C@@H](O)[C@H](O)[C@H]2O)[C@@H]2[C@@H](C(=O)OC)[C@@H](O)C(O)[C@H]12` (stereo partly specified), the “activity change, negative = cytotoxicity” value was 1.58% [at 25.3 µM]. For the molecule `CC(C)CC1NC(=O)C(C(C)c2ccccc2)NC(=O)C(C(C)C)NC(=O)C(C)NC(=O)CCCNC(=O)C(Cc2c[nH]c3ccccc23)NC(=O)C(C)NC1=O` (stereo not drawn) (cyclo([GABA]AV[ξPhe(βξ-Me)]LAW); configuration not given here), the “activity change, negative = cytotoxicity” value is 13.5% [at 25.3 µM].

Source of the values: PubChem BioAssay (NCATS).
